Assay results reported in PubChem BioAssay (Tox21).
Several values for one entry are separate records, joined by “and”; a condition that tells them apart may be missing. Equal entries are not always repeated. Records with an inconclusive call do not appear. Where a structure was tested more than once in an assay, its records may differ in their call. Activity calls are given as the source filed them. Unless noted, calls come from the whole dose curve; as a rule, active = well fitted curve in the direction sought with a large enough effect in the repeat runs; inconclusive = weak or mixed curves; inactive = no such curve, though single readings can be large; an effect the other way counts as inactive or inconclusive.

Assays:
[1] = qHTS assay to identify small molecule agonists of the peroxisome proliferator-activated receptor delta (PPARd) signaling pathway - cell viability counter screen (AID 743211); note: nearly all actives have a fitted effect of over 55% in size; note: potency is the fitted concentration of half-maximal effect
In short: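 Luminescent ATP viability assay (CellTiter-Glo, 30 min RT) in UAS-bla HEK293H cells carrying the PPAR delta reporter construct, 3000 cells/well, after a 17 h compound treatment at 37 C.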

[2] = qHTS assay to identify small molecule antagonists of the peroxisome proliferator-activated receptor delta (PPARd) signaling pathway - cell viability counter screen (AID 743213); note: nearly all actives have a fitted effect of over 50% in size
In short: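 In this counter screen, HEK293H cells carrying a UAS-beta-lactamase reporter are co-treated with test compounds and 300 nM L165041 (final) for 17 h at 37 C; cell viability is quantified by CellTiter-Glo luminescence.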

[3] = molecular target: Peroxisome proliferator-activated receptor delta (Homo sapiens) (UniProt Q03181); test: qHTS assay to identify small molecule antagonists of the peroxisome proliferator-activated receptor delta (PPARd) signaling pathway (AID 743215; active = well fitted inhibition curve with a large enough effect in the signal ratio in the repeat runs, not every such curve was filed as active; the % refers to the signal ratio;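 note: cells stimulated with agonist L165041 at 300 nM final during compound exposure; series mostly up to about 62 µM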)
In short: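 With L165041 present at 300 nM final, compounds were incubated 17 h at 37 C on PPARd UAS-bla HEK293H cells. A FRET-based beta-lactamase substrate was then applied for 2 h at room temperature and fluorescence intensity recorded.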

[4] = qHTS assay to identify small molecule agonists of the farnesoid-X-receptor (FXR) signaling pathway - cell viability counter screen (AID 743218); note: nearly all actives have a fitted effect of over 45% in size
In short: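 After 16 h at 37 C with test compounds, FXR-bla HEK 293T cells were given LiveBLAzer B/G substrate for 2 h at RT and then CellTiter-Glo; luminescence was taken after 30 min.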

[5] = qHTS assay to identify small molecule antagonists of the farnesoid-X-receptor (FXR) signaling pathway - cell viability counter screen (AID 743221; active = well fitted cell-killing curve with a large enough effect in the repeat runs, not every such curve was filed as active; note: nearly all actives have a fitted effect of over 50% in size)
In short: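 In GeneBLAzer FXR-UAS-bla HEK 293T cells stimulated with 50 uM chenodeoxycholic acid (final), compounds acted for 16 h at 37 C. Viability was assessed afterwards by CellTiter-Glo luminescence.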

[6] = molecular target: Vitamin D3 receptor (Homo sapiens) (UniProt P11473); test: qHTS assay to identify small molecule agonists of the vitamin D receptor (VDR) signaling pathway (AID 743222; calls by dose curve)
In short: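 VDR-bla cells were seeded, left 4 h, treated with compounds in DMSO for 16 h, incubated 2 h at RT with B/G FRET substrate, and read for fluorescence.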

[7] = molecular target: Vitamin D3 receptor (Homo sapiens) (UniProt P11473); test: qHTS assay to identify small molecule antagonists of the vitamin D receptor (VDR) signaling pathway (AID 743223; active = well fitted inhibition curve with a large enough effect in the signal ratio in the repeat runs, not every such curve was filed as active; the % refers to the signal ratio)
In short: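 Agonist 1alpha,25-dihydroxyvitamin D3 (3 nM in well) was added with each compound to VDR-bla cells preincubated 4 h. Cells stood 16 h at 37C, then FRET substrate 2 h at room temperature; fluorescence intensity recorded.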

[8] = qHTS assay to identify small molecule agonists of the vitamin D receptor (VDR) signaling pathway - cell viability counter screen (AID 743224); note: nearly all actives have a fitted effect of over 50% in size; note: potency is the fitted concentration of half-maximal effect
In short: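 Here cell health was gauged by luminescent ATP detection (CellTiter-Glo, 30 min RT) in VDR-bla cells that had been incubated with test compounds for 16 h at 37C and 5% CO2.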

[9] = qHTS assay to identify small molecule antagonists of the vitamin D receptor (VDR) signaling pathway - cell viability counter screen (AID 743225); note: nearly all actives have a fitted effect of over 50% in size
In short: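 Luminescent cell viability (CellTiter-Glo) in VDR-bla HEK 293T cells after 16 h compound exposure at 37C in the presence of 3 nM final 1-alpha,25-dihydroxy vitamin D3.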

[10] = qHTS assay to identify small molecule agonists of the NFkB signaling pathway - cell viability counter screen (AID 1159515; calls by dose curve; note: series mostly up to about 61 µM; nearly all actives have a fitted effect of over 55% in size)
In short: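 5 hr compound treatment of NFkB-bla ME-180 cells (2,000/well, seeded overnight beforehand), followed by reporter substrate for 1.5 hr. CellTiter-Glo added afterward; luminescence after 30 min RT.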

[11] = qHTS assay to identify small molecule agonists of the endoplasmic reticulum stress response signaling pathway (AID 1159516; active = well fitted activation curve with a large enough effect in the signal ratio in the repeat runs, not every such curve was filed as active; the % refers to the signal ratio)
In short: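 Reporter HeLa cells (ESRE-beta-lactamase) underwent 5 hr compound incubation at 37 C and 5% CO2 in quantitative HTS format. Detection followed 2 hr of FRET substrate loading at room temperature.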

[12] = qHTS assay to identify small molecule agonists of the endoplasmic reticulum stress response signaling pathway - cell viability counter screen (AID 1159517; calls by dose curve)
In short: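 Counter-screen wells were identical to the reporter wells. Cells were plated at 1,500 per well and dosed for 5 hr, then read for luminescence 30 min after CellTiter-Glo addition.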

[13] = qHTS assay to identify small molecule antagonists of the retinoid-related orphan receptor gamma (ROR-gamma) signaling pathway - cell viability counter screen (AID 1159520); note: nearly all actives have a fitted effect of over 50% in size
In short: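 Tet-on ROR gamma CHO cells were given compounds for 2 hr, then doxycycline hyclate at 1 uM final, and incubated 16 hr at 37 C. Viability was measured as ATP content by CellTiter-Glo luminescence.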

[14] = molecular target: Nuclear receptor ROR-gamma (Homo sapiens) (UniProt P51449); test: qHTS assay to identify small molecule antagonists of the retinoid-related orphan receptor gamma (ROR-gamma) signaling pathway (AID 1159521; note: nearly all actives have a fitted effect of over 50% in size; note: potency is the fitted concentration of half-maximal effect)
In short: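 CHO cells expressing RORγ under a TET-on promoter, luciferase under RORE control. Dox 1 uM final, 16 h; compounds added 2 h prior. Luminescence decrease measured.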

[15] = qHTS assay to identify small molecule agonists of the AP-1 signaling pathway - cell viability counter screen (AID 1159525; calls by dose curve; note: nearly all actives have a fitted effect of over 55% in size; note: potency is the fitted concentration of half-maximal effect)
In short: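 AP-1-bla ME-180 cells in Opti-MEM with 0.5% dialyzed FBS, compound exposure 5 h at 37 C in 15-point titration. Viability read in the same wells as ATP content by CellTiter-Glo luminescence, normalised to tetra-n-octylammonium bromide and DMSO controls.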

[16] = qHTS assay to identify small molecule agonists of the AP-1 signaling pathway (AID 1159526; calls by dose curve)
[17] = molecular target: Retinoic acid receptor RXR-alpha (Homo sapiens) (UniProt P19793); test: qHTS assay to identify small molecule agonists of the RXR signaling pathway (AID 1159527; calls by dose curve; note: nearly all actives have a fitted effect of over 35% in size)
In short: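 Beta-lactamase reporter assay, agonist format. Engineered HEK 293T line, charcoal-stripped FBS at 2%, overnight (16 hr) exposure, fluorescence at 460 and 530 nm after 405 nm excitation.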

[18] = molecular target: Bile acid receptor (Homo sapiens) (UniProt Q96RI1); test: qHTS assay to identify small molecule antagonists of the farnesoid-X-receptor (FXR) signaling pathway (AID 743217; active = well fitted inhibition curve with a large enough effect in the signal ratio in the repeat runs, not every such curve was filed as active; the % refers to the signal ratio)
In short: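 In this cell-based antagonist screen, inhibition of CDCA-driven (50 uM final) UAS-beta-lactamase expression in HEK 293T cells was measured by FRET fluorescence following 16 h compound exposure at 37 °C.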

[19] = molecular target: Bile acid receptor (Homo sapiens) (UniProt Q96RI1); test: qHTS assay to identify small molecule agonists of the farnesoid-X-receptor (FXR) signaling pathway (AID 743220; active = well fitted activation curve with a large enough effect in the signal ratio in the repeat runs, not every such curve was filed as active; the % refers to the signal ratio)
In short: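 Beta-lactamase reporter under UAS control in GeneBLAzer FXR HEK 293T cells (5000/well) measured with LiveBLAzer FRET substrate after 2 h at room temperature. Compound exposure lasted 16 h at 37C.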

[20] = molecular target: Peroxisome proliferator-activated receptor delta (Homo sapiens) (UniProt Q03181); test: qHTS assay to identify small molecule agonists of the peroxisome proliferator-activated receptor delta (PPARd) signaling pathway (AID 743212; calls by dose curve)
In short: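 Quantitative high-throughput agonist screen in a HEK293H beta-lactamase reporter line under UAS control. Compounds in DMSO, at 37 C. Fluorescence read after 2 h with FRET substrate at room temperature.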

Measured: Potency

Sequence of Vitamin D3 receptor (Homo sapiens) (P11473 whole entry, looked up): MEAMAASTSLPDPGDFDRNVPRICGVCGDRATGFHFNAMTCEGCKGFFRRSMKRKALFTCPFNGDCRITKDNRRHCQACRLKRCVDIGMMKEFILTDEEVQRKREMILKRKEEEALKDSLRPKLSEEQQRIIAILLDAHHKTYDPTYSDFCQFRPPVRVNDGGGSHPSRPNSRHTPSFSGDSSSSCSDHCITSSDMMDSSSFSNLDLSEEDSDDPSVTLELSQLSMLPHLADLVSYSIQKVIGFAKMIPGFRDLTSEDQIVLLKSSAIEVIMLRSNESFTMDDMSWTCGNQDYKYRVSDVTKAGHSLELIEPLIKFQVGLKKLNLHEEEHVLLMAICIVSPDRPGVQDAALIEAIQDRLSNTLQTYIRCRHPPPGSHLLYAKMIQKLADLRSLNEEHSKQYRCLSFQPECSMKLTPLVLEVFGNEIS
Sequence of Retinoic acid receptor RXR-alpha (Homo sapiens) (P19793 whole entry, looked up): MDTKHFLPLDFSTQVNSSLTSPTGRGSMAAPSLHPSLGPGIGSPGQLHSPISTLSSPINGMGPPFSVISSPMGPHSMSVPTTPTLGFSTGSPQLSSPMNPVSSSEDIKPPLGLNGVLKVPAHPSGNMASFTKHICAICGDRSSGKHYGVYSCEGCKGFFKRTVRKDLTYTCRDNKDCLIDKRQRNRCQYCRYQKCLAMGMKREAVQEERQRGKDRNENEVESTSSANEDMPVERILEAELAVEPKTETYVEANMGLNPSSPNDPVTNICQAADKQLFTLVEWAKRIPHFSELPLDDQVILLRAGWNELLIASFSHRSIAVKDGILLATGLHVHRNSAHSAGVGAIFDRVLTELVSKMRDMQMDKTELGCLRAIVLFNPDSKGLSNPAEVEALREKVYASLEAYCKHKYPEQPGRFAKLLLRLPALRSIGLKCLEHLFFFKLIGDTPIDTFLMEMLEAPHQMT
Sequence of Bile acid receptor (Homo sapiens) (Q96RI1 whole entry, looked up): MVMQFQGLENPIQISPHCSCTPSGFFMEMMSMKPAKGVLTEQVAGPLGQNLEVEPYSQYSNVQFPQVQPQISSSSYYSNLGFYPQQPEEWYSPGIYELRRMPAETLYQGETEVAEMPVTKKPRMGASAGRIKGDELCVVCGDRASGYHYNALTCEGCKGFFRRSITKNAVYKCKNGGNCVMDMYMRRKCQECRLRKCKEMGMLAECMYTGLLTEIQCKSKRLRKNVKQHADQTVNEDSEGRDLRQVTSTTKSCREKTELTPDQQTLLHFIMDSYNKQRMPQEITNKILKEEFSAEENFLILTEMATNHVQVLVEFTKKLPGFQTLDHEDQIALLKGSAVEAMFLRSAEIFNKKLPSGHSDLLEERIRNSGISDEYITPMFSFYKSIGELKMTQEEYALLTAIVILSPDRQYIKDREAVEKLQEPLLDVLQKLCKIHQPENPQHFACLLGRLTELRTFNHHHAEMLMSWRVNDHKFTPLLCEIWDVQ
Sequence of Peroxisome proliferator-activated receptor delta (Homo sapiens) (Q03181 whole entry, looked up): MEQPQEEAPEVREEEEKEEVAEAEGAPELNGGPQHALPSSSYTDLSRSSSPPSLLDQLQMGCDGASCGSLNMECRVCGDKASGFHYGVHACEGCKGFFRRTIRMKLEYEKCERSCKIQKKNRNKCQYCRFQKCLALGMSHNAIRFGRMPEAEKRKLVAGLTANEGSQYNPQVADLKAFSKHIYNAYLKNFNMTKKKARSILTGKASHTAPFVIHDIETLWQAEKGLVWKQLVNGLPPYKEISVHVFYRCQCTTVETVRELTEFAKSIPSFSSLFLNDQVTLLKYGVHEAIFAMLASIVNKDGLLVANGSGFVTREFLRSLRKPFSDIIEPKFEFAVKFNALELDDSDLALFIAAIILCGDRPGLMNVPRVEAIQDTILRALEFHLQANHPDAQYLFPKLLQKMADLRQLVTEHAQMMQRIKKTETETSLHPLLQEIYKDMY

Nc1ccc([N+](=O)[O-])cc1N
active: [14] 9.68 µM and 30.6 µM
34.7 µM (active) and inactive: [15]
not listed: [18] | [19] | [20]
inactive: all other assays above

Clc1ccc(C(Cl)(Cl)Cl)cc1
not listed: [3] | [5] | [6] | [7] | [20]
inactive: all other assays above

S=c1[nH]c2ccccc2[nH]1
not listed: [3] | [5] | [6] | [7] | [9] | [18] | [19] | [20]
inactive: all other assays above

CCNc1nc(Cl)nc(NC(C)(C)C#N)n1
not listed: [6] | [7] | [17] | [18] | [19]
inactive: all other assays above

CCCCOCC1CO1 (configuration not stated)
not listed: [20]
inactive: all other assays above

Brc1ccc(Br)cc1
not listed: [2]
inactive: all other assays above

Nc1ncn[nH]1
not listed: [5] | [6] | [7] | [9] | [20]
inactive: all other assays above

O=NN(c1ccccc1)c1ccccc1
not listed: [5] | [6] | [7] | [9]
inactive: all other assays above

O=C1Nc2ccc(Cl)cc2C(c2ccccc2)=NC1O (configuration not stated)
not listed: [5] | [20]
inactive: all other assays above

CSc1nc(NC(C)C)nc(NC(C)C)n1
not listed: [3] | [5] | [9] | [18] | [19] | [20]
inactive: all other assays above

O=C(O)CF
not listed: [3] | [18] | [19] | [20]
inactive: all other assays above

COP(=S)(OC)Oc1ccc(S(=O)(=O)N(C)C)cc1
not listed: [3] | [5] | [18] | [19] | [20]
inactive: all other assays above

OCCOCCO
not listed: [5] | [9] | [17] | [20]
inactive: all other assays above

CN(C)c1nc(=O)n(C2CCCCC2)c(=O)n1C
inactive: all assays above

N#Cc1nn(-c2c(Cl)cc(C(F)(F)F)cc2Cl)c(N)c1S(=O)C(F)(F)F (configuration not stated)
active: [14] 7.74 µM and 16.8 µM
24.7 µM (active) and inactive: [8]
22 µM (active) and inactive: [1]
not listed: [2] | [3] | [9] | [17] | [18] | [20]
inactive: all other assays above

COP(=S)(OC)Oc1ccc(Sc2ccc(OP(=S)(OC)OC)cc2)cc1
not listed: [9] | [14] | [18] | [19]
inactive: all other assays above
